Our source for the cell event count values is PubChem BioAssay AID1076 (NMMLSC, 2008).

The source made the active and inactive calls.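 How the source made its calls: active means cell event count below 40, meaning activity score above 60 where score is 100 minus count; inactive means the rest.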

The assay in a line: cytotoxicity in LNCaP prostate cells – cell-based, cell event count, single point, cytotoxicity control for prostate differentiation activator project, confirmation (AID 1076).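 Further: counts scatter-gated live cells after medium removal discards detached dead cells.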 Conditions: LNCaP cell loss, flow cytometry event count, 4 d, stronger effect = lower value. On the technique in general: A flow cytometer gives signals particle by particle.

For `COc1ccc(-c2noc(CCC(=O)NCCCN3CCC(Cc4ccccc4)CC3)n2)cc1`, the cell event count was 23 (active) (at 100 µM) and 51 (event count, at 10 µM).

`O=C(NCCCN1CCOCC1)c1cc2c(s1)CSC2`: the cell event count reads like this: (at 100 µM) 191 (inactive); (event count, at 10 µM) 52.5.

Take `CCOC(=O)CSc1nnc(CNC(=O)c2ccccc2OC)n1-c1ccc(OC)cc1`: the cell event count (at 100 µM) was 256 (inactive) and the cell event count (event count, at 10 µM) was found to be 156.

On to `O=c1c2ccccc2nnn1CSc1nnc2sc3ccccc3n12`, for which the cell event count is, setting by setting: (at 100 µM) 141 (inactive); (event count, at 10 µM) 143.

In the case of `Cc1ccccc1-c1nc(CN2CCC(C(=O)NCCCN3CCOCC3)CC2)c(C)o1`, the cell event count is 38 (inactive) (at 100 µM) and 126 (event count, at 10 µM).

With `COc1ccc(CCNC(=O)C2CCN(Cc3nc(-c4ccccc4F)oc3C)CC2)cc1OC`, the cell event count is 524 (inactive) (at 100 µM) and 478 (event count, at 10 µM).

For the compound `CCOc1cccc2cc(-c3cn4cc(C)ccc4n3)c(=O)oc12`, the cell event count (at 100 µM) was 267 (inactive) and the cell event count (event count, at 10 µM) was determined as 300.

Turning to `CCN1CCCC1CNC(=O)C1CCN(Cc2nc(-c3cccc(Br)c3)oc2C)CC1` (stereo not given), the cell event count runs as follows: (at 100 µM) 16 (inactive); (event count, at 10 µM) 78.

With `Cc1cccc(-c2nc(CN3CCCC(C(=O)NC4CCC(C)CC4)C3)c(C)o2)c1` (stereo not given), the cell event count is, setting by setting: (at 100 µM) 5 (inactive); (event count, at 10 µM) 138.

As to `Cc1ccccc1-c1nc(CN2CCC(C(=O)NCc3cccnc3)CC2)c(C)o1`, the cell event count reads like this: (at 100 µM) 268 (inactive); (event count, at 10 µM) 208.

As to `N=c1n(CCO)c2ccccc2n1CCOc1ccc(Cl)cc1Cl`, the cell event count is 18 (inactive) (at 100 µM) and 272 (event count, at 10 µM).

In the case of `Cc1cc(C)n2nnnc2c1C#N`, the cell event count was 257 (inactive) (at 100 µM) and 172 (event count, at 10 µM).

Regarding `O=C(CCNC(=O)Cn1ccc2ccccc2c1=O)NCCCN1CCN(c2ccccc2F)CC1`, the cell event count was 112 (inactive) (at 100 µM) and 126 (event count, at 10 µM).

Regarding `Cc1oc(-c2ccccc2F)nc1CN1CCC(C(=O)NCCC2=CCCCC2)CC1`, the cell event count (at 100 µM) is 17 (inactive) and the cell event count (event count, at 10 µM) was 402.

Consider `CCCCOC(=O)Nc1cc(C(=O)OC)ccc1C(=O)OC`, for which the cell event count by setting is: (at 100 µM) 143 (inactive); (event count, at 10 µM) 206.

Take `COc1ccccc1N1CCN(c2nc3ccccc3nc2C(C#N)C(=O)OC(C)C)CC1` (stereo not given): the cell event count (at 100 µM) is 110 (inactive) and the cell event count (event count, at 10 µM) worked out at 252.

Take `Cc1oc(-c2ccccc2F)nc1CN1CCC(C(=O)NC2CCCCCCC2)CC1`: the cell event count is 6 (inactive) (at 100 µM) and 90 (event count, at 10 µM).

With `CCN(CC)CCNC(=O)c1ccc(N2CCCCC2)c(NS(=O)(=O)c2ccc(C)cc2)c1`, the cell event count by setting is: (at 100 µM) 17 (inactive); (event count, at 10 µM) 197.

`O=C(NCCCN1CCN(c2cccc(Cl)c2)CC1)c1ccc(N2CCCC2=O)cc1`: the cell event count reads like this: (at 100 µM) 52 (inactive); (event count, at 10 µM) 171.

As to `Cn1c(=O)cc(SCC(=O)NCCCN2CCN(c3ccc(F)cc3)CC2)c2ccccc21`, the cell event count reads like this: (at 100 µM) 30 (inactive); (event count, at 10 µM) 211.

With `O=S1(=O)C=C(Sc2nc3ccccc3s2)c2ccccc21`, the cell event count reads like this: (at 100 µM) 39 (active); (event count, at 10 µM) 44.

Regarding `Cc1cc(O)c(-c2cc(C(=O)Nc3ccc(S(=O)(=O)N4CCOCC4)cc3)[nH]n2)cc1C`, the cell event count by setting is: (at 100 µM) 36 (inactive); (event count, at 10 µM) 86.

Take `O=C(NCC1CCCO1)C1CC(c2ccc(Cl)c(Cl)c2)=NO1` (stereo not given): the cell event count by setting is: (at 100 µM) 85 (inactive); (event count, at 10 µM) 79.

With `CCc1ncc(C(O)c2cccc(OC)c2OC)n1C` (stereo not given), the cell event count reads like this: (at 100 µM) 285 (inactive); (event count, at 10 µM) 172.

In the case of `O=C(NCCCN1CCN(c2ccccc2F)CC1)C1CCN(S(=O)(=O)c2cccs2)CC1`, the cell event count (at 100 µM) is 44 (inactive) and the cell event count (event count, at 10 µM) was determined as 95.5.

In the case of `CCCCC(=O)NCCc1ccc(S(N)(=O)=O)cc1`, the cell event count (at 100 µM) is 238 (inactive) and the cell event count (event count, at 10 µM) is 92.5.

On to `Cc1ccccc1-c1nc(CN2CCC(C(=O)N3CCN(c4ccccn4)CC3)CC2)c(C)o1`, for which the cell event count is 73 (inactive) (at 100 µM) and 190 (event count, at 10 µM).

`O=C(NC1CCCC1)C1CCN(S(=O)(=O)c2cccc3cccnc23)CC1`: the cell event count by setting is: (at 100 µM) 371 (inactive); (event count, at 10 µM) 182.

Take `Cc1oc(-c2ccccc2F)nc1CN1CCC(C(=O)NCc2cccnc2)CC1`: the cell event count reads like this: (at 100 µM) 290 (inactive); (event count, at 10 µM) 364.

With `CCOC(=O)c1c(NCc2ccc3c(c2)OCO3)c2ccccc2[nH]c1=O`, the cell event count reads like this: (at 100 µM) 39 (inactive); (event count, at 10 µM) 357.

In the case of `CN(C(=O)c1ccccn1)c1nnc(-c2cccnc2)s1`, the cell event count by setting is: (at 100 µM) 168 (inactive); (event count, at 10 µM) 240.

In the case of `CCN(CC)CCCNC(=O)c1cc2c(-c3ccc(Cl)cc3)nn(C)c2s1`, the cell event count was 13 (active) (at 100 µM) and 71.5 (event count, at 10 µM).

Consider `Cc1cc(N2CCN(C)CC2)nc2ccc(NC(=O)c3ccc4c(c3)OCO4)cc12`, for which the cell event count reads like this: (at 100 µM) 57 (inactive); (event count, at 10 µM) 278.

With `O=C(CCN1C(=O)COc2ccccc21)NCCCN1CCN(c2ccc(F)cc2)CC1`, the cell event count is 117 (inactive) (at 100 µM) and 146 (event count, at 10 µM).

With `CCOC(=O)c1ccc(NC(=O)Nc2ccc3c4c(cccc24)C(=O)N3CC)cc1`, the cell event count is 70 (inactive) (at 100 µM) and 254 (event count, at 10 µM).

Take `COc1ccccc1CNC(=O)C1CCN(Cc2nc(-c3cccc(Cl)c3)oc2C)CC1`: the cell event count runs as follows: (at 100 µM) 9 (inactive); (event count, at 10 µM) 158.

For the compound `COc1ccc2nc3oc(C(=O)NCc4cccs4)cc3cc2c1`, the cell event count was 307 (inactive) (at 100 µM) and 304 (event count, at 10 µM).

As to `Cc1ccc(-n2nc3cc(Cl)c(NC(=O)c4ccco4)cc3n2)cc1`, the cell event count was 333 (inactive) (at 100 µM) and 236 (event count, at 10 µM).

Take `O=C(Cn1cc2c(n1)CCCC2)NCCCN1CCN(c2ccccc2F)CC1`: the cell event count was 94 (inactive) (at 100 µM) and 102 (event count, at 10 µM).

As to `COc1ccc(CCNC(=O)C2CCCN(Cc3nc(-c4cccc(Cl)c4)oc3C)C2)cc1OC` (stereo not given), the cell event count was 21 (inactive) (at 100 µM) and 247 (event count, at 10 µM).
